PubChem BioAssay (Tox21)
Results filed as inconclusive are left out. Activity calls are given as the source filed them. Unless noted, calls follow the shape of the dose curve; as a rule, active = well fitted curve in the direction sought with a large enough effect in the repeat runs; inconclusive = weak or mixed curves; inactive = no such curve, though single readings can be large; an effect the other way counts as inactive or inconclusive.

Columns and labels:
[1] = target: Estrogen receptor (Homo sapiens) (UniProt P03372); experiment: qHTS assay to identify small molecule antagonists of the estrogen receptor alpha (ER-alpha) signaling pathway using the BG1 cell line in the presence of 0.1 nM 17-beta-estradiol (AID 1259244); also: nearly all actives have a fitted effect of over 50% in size; also: potency is read from the fitted curve at half-maximal effect
Procedure, shortened: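 Luciferase luminescence (ONE-Glo, 30 min at room temperature) was read after 22 hr at 37C exposure to compounds plus 17beta-estradiol at 0.1 nM final. Cells were VM7Luc4E2 with endogenous ER-alpha and an ERE-driven luciferase, pre-cultured 5 days in hormone-depleted medium.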

[2] = qHTS assay to identify small molecule HDAC inhibitors (AID 1259364); also: top concentration of the series differs between compounds; nearly all actives have a fitted effect of over 45% in size
Procedure, shortened: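 Luminescence read after 30 min room-temperature HDAC-Glo incubation measures cellular class I/II HDAC activity. Compounds were applied for 2 hr at 37 C to HCT-116 wild-type cells seeded the day before.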

[3] = qHTS assay to identify small molecule HDAC inhibitors - cell viability counter screen (AID 1259365); also: series mostly up to about 92 µM; nearly all actives have a fitted effect of over 50% in size
Procedure, shortened: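 Wild-type HCT-116 cells, 1,500/well, cultured overnight, then compound-treated 2 h at 37 C. Viability measured as ATP luminescence with CellTiter-Glo after 30 min at room temperature.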

[4] = qHTS assay to identify small molecule agonists of the sonic hedgehog signaling (Shh) pathway - cell viability counter screen (AID 1259366); also: nearly all actives have a fitted effect of over 50% in size; also: potency is read from the fitted curve at half-maximal effect
Procedure, shortened: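 NIH/3T3-derived Gli1-Luc reporter cells, 2,000 per well, received compound after 4 h and were treated about 23 h at 37C. Viability measured in the same wells by CellTiter-Fluor fluorescence after 1 h.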

[5] = qHTS assay to identify small molecule antagonists of the sonic hedgehog signaling (Shh) pathway - cell viability counter screen (AID 1259367); also: nearly all actives have a fitted effect of over 55% in size; also: potency is read from the fitted curve at half-maximal effect
Procedure, shortened: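 Fluorescence read-out (CellTiter-Fluor, 1 hr at 37C) taken after 23 hr compound treatment of 3T3 Gli1-Luc cells stimulated with conditioned medium. Cells were seeded at 2,000 per well and pre-incubated 4 hr.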

[6] = qHTS assay to identify small molecule agonists of the sonic hedgehog signaling (Shh) pathway (AID 1259368; calls by dose curve;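 also: NIH/3T3-derived 3T3Gli1-Luc cells carrying a stable Gli1-driven firefly luciferase reporter; series mostly up to about 92 µM; nearly all actives have a fitted effect of over 15% in size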)
Procedure, shortened: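 Luminescence was read after 30 min at room temperature with luciferase reagent. Before that, 3T3Gli1-Luc cells (NIH/3T3 clone, stable Gli1-Luc reporter; 2,000/well) were exposed to compounds for 24 hr at 37C, 5% CO2, compounds being added 4 hr post-plating.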

[7] = qHTS assay to identify small molecule phospholipidosis (PLD) inducers (AID 1259344; active = well fitted curve in the direction sought with a large enough effect; an effect the other way counts as inactive or inconclusive)
Procedure, shortened: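 Read-out is LipidTOX Red fluorescence (ex 595/em 615) imaged in HepG2 cells after 24 h compound exposure at 37 C, with Hoechst nuclear counterstain (ex 352/em 461) allowing per-cell normalisation.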

[8] = qHTS assay to identify small molecule antagonists of the sonic hedgehog signaling (Shh) pathway (AID 1259369; calls by dose curve; also: nearly all actives have a fitted effect of over 45% in size; also: potency is read from the fitted curve at half-maximal effect)
Procedure, shortened: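 Antagonist mode: compound added to 3T3 Gli1-Luc cells followed by conditioned-medium stimulation, 24 h at 37 C, 5% CO2. Inhibition taken as loss of Gli1-driven luciferase luminescence.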

[9] = target: Androgen receptor (Homo sapiens) (UniProt P10275); experiment: qHTS assay to identify small molecule antagonists of the androgen receptor (AR) signaling pathway using the MDA cell line in the presence of 0.5 nM R1881 (AID 1259243); also: nearly all actives have a fitted effect of over 50% in size
Procedure, shortened: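 Luminescent reporter readout (ONE-Glo, 30 min, room temperature) after 16 hr co-treatment of MDA-kb2 cells with test compounds and 0.5 nM R1881 final, at 37C without CO2. The MMTV-driven luciferase responds to both AR and GR.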
% is scaled to controls: 0 for no effect and ±100 for the full control effect.

Chain of Estrogen receptor (Homo sapiens) (P03372 whole entry, looked up): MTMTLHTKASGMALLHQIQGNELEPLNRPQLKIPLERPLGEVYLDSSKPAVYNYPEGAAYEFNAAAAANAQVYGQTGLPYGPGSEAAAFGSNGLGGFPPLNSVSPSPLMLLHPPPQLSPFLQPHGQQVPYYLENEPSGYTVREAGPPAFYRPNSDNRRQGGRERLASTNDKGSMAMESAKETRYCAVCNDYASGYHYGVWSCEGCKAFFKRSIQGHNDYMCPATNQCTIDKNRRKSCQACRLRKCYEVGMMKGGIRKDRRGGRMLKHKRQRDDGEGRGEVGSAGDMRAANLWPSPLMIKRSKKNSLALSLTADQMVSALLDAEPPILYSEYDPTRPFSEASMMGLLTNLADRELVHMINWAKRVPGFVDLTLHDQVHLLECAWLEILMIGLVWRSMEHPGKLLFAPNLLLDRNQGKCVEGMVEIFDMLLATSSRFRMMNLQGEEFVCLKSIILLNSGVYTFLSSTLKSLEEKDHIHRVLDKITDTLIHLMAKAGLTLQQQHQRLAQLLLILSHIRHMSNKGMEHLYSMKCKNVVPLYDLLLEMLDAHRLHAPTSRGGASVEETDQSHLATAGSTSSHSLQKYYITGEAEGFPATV
Chain of Androgen receptor (Homo sapiens) (P10275 whole entry, looked up): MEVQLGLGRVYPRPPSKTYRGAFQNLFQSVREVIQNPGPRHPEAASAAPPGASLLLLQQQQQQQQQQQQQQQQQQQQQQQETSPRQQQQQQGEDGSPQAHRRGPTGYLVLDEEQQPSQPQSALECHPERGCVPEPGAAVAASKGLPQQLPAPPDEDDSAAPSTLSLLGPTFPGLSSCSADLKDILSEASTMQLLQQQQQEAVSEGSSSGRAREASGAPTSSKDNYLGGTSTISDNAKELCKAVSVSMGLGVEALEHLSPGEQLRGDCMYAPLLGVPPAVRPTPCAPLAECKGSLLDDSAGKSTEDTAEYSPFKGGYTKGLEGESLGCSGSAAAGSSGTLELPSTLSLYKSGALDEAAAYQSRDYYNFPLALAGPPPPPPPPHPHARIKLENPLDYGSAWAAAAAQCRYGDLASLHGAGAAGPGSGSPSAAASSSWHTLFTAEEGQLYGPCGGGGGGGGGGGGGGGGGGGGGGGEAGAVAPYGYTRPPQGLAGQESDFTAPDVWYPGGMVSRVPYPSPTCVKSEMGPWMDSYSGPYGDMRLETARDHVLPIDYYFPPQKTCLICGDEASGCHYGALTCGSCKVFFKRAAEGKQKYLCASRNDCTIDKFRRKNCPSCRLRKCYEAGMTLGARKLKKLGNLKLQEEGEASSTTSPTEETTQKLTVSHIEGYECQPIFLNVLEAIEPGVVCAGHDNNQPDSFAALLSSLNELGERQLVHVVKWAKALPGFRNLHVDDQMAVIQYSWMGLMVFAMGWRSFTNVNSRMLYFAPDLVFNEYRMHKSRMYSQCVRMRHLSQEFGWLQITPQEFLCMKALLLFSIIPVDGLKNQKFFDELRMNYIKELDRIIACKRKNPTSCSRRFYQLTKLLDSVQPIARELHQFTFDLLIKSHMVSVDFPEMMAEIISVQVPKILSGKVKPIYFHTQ

Nc1cnn([C@@H]2O[C@H](CO)[C@@H](O)[C@H]2O)c(=O)n1
inactive: Potency [1] | Potency [2] | outcome [3] | Potency [4] | Potency [5] | outcome [6]

CCN(CC)CCNC(C(=O)OCCC(C)C)c1ccccc1 (stereo not drawn)
inactive: Potency [1] | Potency [7] | outcome [3] | Potency [4] | outcome [6] | Potency [8]

CNCC[C@@H](Oc1ccccc1C)c1ccccc1
inactive: Potency [1] | Potency [7] | Potency [2] | outcome [3] | Potency [5] | outcome [6]

CCCCCCCCCCCCCCCCCBr
inactive: activity change, negative = cytotoxicity [3] 0.135% [at 19 µM] | viability change, negative = cytotoxic [4] -1.63% [at 19 µM] | viability change, negative = cytotoxic [5] -1.98% [at 19 µM] | activity change [6] -0.456% [at 18.9 µM]

CC(C)(C)C(=O)OCOP(=O)(COCCn1cnc2c(N)ncnc21)OCOC(=O)C(C)(C)C
inactive: Potency [7] | Potency [2] | outcome [3] | outcome [6]
active: Potency [4] 10.6 µM | Potency [5] 9.44 µM | Potency [8] 2.98 µM

Cc1cc(C)c(S(=O)(=O)O)cc1N=Nc1cc(S(=O)(=O)O)c2ccccc2c1O
inactive: Potency [9] | Potency [2] | outcome [3] | outcome [6] | Potency [8]

CCCCOC(=O)c1ccccc1C(=O)OCC(CC)CCCC (stereo not drawn)
inactive: Potency [1] | Potency [2] | outcome [3] | Potency [4] | Potency [5] | outcome [6] | Potency [8]

COCCCCCCCCOCCC[Si](C)(O[Si](C)(C)C)O[Si](C)(C)C
active: Potency [1] 17.2 µM
inactive: Potency [2] | outcome [3] | Potency [4] | outcome [6] | Potency [8]

O=C=NC1CCC(CC2CCC(N=C=O)CC2)CC1 (stereo not drawn)
active: Potency [8] 43.3 µM
inactive: Potency [2] | outcome [3] | outcome [6]

CCN(CC)CCc1nc(-c2ccccc2)no1
inactive: Potency [1] | Potency [7] | Potency [2] | outcome [3] | Potency [4] | Potency [5] | outcome [6] | Potency [8]

c1ccc(-c2nc[nH]c2-c2ccccc2)cc1
inactive: Potency [7] | Potency [2] | outcome [3] | Potency [5] | outcome [6]

CC(C)NCC(O)c1cc(O)cc(O)c1 (stereo not drawn)
inactive: Potency [7] | Potency [2] | outcome [3] | Potency [4] | Potency [5] | outcome [6] | Potency [8]

N#Cc1c(F)cccc1F
inactive: Potency [2] | outcome [3] | Potency [5] | outcome [6] | Potency [8]

Cl/C(=C\n1cncn1)c1ccc(Cl)cc1Cl
inactive: Potency [7] | Potency [2] | outcome [3] | Potency [4] | Potency [5] | outcome [6] | Potency [8]

Cc1cccc(C(C)(C)C)c1O
inactive: Potency [1] | Potency [2] | outcome [3] | Potency [4] | Potency [5] | outcome [6] | Potency [8]

CC1=CCC(C(C)C)C=C1 (stereo not drawn)
inactive: Potency [1] | outcome [3] | Potency [5] | outcome [6] | Potency [8]

CCN(CC)CCOc1ccc2c(c1)C(=O)c1cc(OCCN(CC)CC)ccc1-2
inactive: Potency [2] | outcome [3] | Potency [4] | outcome [6] | Potency [8]

C=Cc1c(C)c2cc3[nH]c(cc4nc(cc5nc(cc1[nH]2)C(C)=C5CCC(=O)O)C(CCC(=O)O)=C4C)c(C)c3C=C
inactive: Potency [1] | Potency [7] | Potency [2] | outcome [3] | outcome [6]
active: Potency [4] 13.3 µM | Potency [5] 23.7 µM

CC(=O)OCCc1ccccc1
inactive: Potency [1] | outcome [3] | Potency [4] | Potency [5] | outcome [6] | Potency [8]
